Source: PubChem BioAssay (The Scripps Research Institute Molecular Screening Center)
MITF primary: human MITF inhibition, primary screen; O75030; AlphaScreen MITF homodimerization, bead proximity signal; inhibition, % at 2.6 µM; 650,000 tested, 0.91% active; AID 1259374; in the data active = inhibition above about 50%;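 note: 0% = vehicle wells with protein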
GPR151 activ: human GPR151 activation. Q8TDV0. 650,000 tested, 1% active. PathHunter beta-arrestin GPR151 cells, luminescence. activation, % at 11.2 µM; in the data active = activation above about 4.9%;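 note: 0% = median of compound wells and 100% = cells with positive control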
Target sequence (Q8TDV0 whole entry, looked up): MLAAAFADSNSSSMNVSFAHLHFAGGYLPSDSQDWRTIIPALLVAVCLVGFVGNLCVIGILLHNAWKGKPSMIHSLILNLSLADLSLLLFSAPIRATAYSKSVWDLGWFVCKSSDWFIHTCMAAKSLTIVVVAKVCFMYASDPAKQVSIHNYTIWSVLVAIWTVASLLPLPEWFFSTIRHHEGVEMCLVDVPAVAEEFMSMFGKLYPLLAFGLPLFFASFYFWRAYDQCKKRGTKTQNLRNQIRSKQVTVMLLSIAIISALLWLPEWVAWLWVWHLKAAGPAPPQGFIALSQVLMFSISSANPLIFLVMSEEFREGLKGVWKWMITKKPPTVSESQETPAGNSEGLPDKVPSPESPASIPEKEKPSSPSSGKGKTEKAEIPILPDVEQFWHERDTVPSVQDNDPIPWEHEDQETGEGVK
FBW7 activator: activators of human E3 ligase FBW7; Q969H0; AlphaScreen FBW7–phospho-cyclin E peptide binding, activator screen; normalized activity (activation), % at 26.1 µM; 650,000 tested, 0.13% active; AID 1259310; in the data active = normalized activity above about 1.9%;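 note: purified mutant Fbw7 with reduced substrate affinity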
TEAD-YAP block: TEAD-YAP interaction inhibition; inhibition, % at 9.12 µM; AID 1259422; 640,000 tested, 1.4% active; HEK-TIYL cells, TEAD-Gal4/YAP UAS-luciferase luminescence; in the data active = inhibition above about 32%;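 note: 0% = median of test compound wells and 100% = reference inhibitor wells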
GPR151 conf act: human GPR151 activation, confirmation screen | GPR151 PathHunter beta-arrestin cells, luminescence, 90 min; % of EA-reagent control over plate median | 6,700 tested, under 10 active | activation, % at 11.2 µM | AID 1508609 | shares compounds with GPR151 activ;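 active = mean percent activation across replicates above the confirmation screen cutoff of 4.91%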
GPR119 counter: activates human GPR119 in a GPR151 counter-screen; AID 1508611; 6,700 tested, 0.3% active; activation, % at 11.2 µM; shares compounds with GPR151 activ; GPR119 PathHunter beta-arrestin cells, luminescence, 90 min; 0 = compound-well median, 100 = enzyme-acceptor control;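 active = mean percent activation in the counterscreen above 29.09%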;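 note: counterscreen on off-target GPR119 to flag nonselective hits from the GPR151 activator screen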
Active calls of the source: *; . = no result shown. Shown are actives, neighbours in structure and some others; about 3.4% of the full set was active somewhere.

SMILES	MITF primary	GPR151 activ	FBW7 activator	TEAD-YAP block	GPR151 conf act	GPR119 counter
COc1ccc(OC)c(CCNC(=O)c2cc3c(s2)-c2ccccc2S(=O)(=O)C3)c1	16	-1	0	2	.	.
Cc1cc(C)c2c(N)c(C(=O)c3ccc(Br)cc3)sc2n1	-3	0	0	-9	.	.
CC(C)Oc1c(Cl)cc(C=O)cc1Cl	12	6.8*	0	22	0	-1
COC(=O)c1c(C)[nH]c(C(=O)COC(=O)CCc2ccc(OC)c(OC)c2)c1C	6	5.7*	0	5	0	4
COC(=O)C(Sc1cc2c(cc1O)OCO2)(C(F)(F)F)C(F)(F)F	5	5.3*	0	3	0	1
Cc1ccc(C(=O)c2ccc(Br)cc2)cc1S(=O)(=O)Nc1ccc(Cl)cc1	4	0	0	10	.	.
Nc1ncc(Br)cc1S(=O)(=O)N(CCc1ccccc1)Cc1ccccc1	1	9.3*	0	-5	1	1
Cc1ccc(Nc2c(-c3ccc(N4CCOCC4)cc3)nc3c[n+](CC(N)=O)ccn23)cc1	15	5.1*	0	-11	0	1
CCOc1cccc(/C=N/N2CCN(Cc3ccccc3)CC2)c1O	4	0	0	-4	.	.
CCOC(=O)C(C)Oc1ccc2c(=O)c(Oc3cccc(OC)c3)coc2c1 (stereo unspecified)	4	11*	0	-3	0	0
Cc1csc2ncc(C(=O)N3CCc4ccccc43)c(=O)n12	7	7.9*	0	-15	2	-2
CC(=O)Oc1ccccc1N1C(=O)c2ccc(Oc3ccc(N)cc3)cc2C1=O	5	0	0	5	.	.
O=C(Cc1ccc(N2CCC(NCCn3ccnc3)CC2)cc1)NCCc1cccc(F)c1	-8	6.0*	0	-2	-1	-9
O=C(Nc1nccs1)c1ncoc1-c1cccs1	-14	8.7*	0	5	0	4
CCCC(=O)Nc1ccccc1-c1nnn(CC(N)=O)n1	12	0	0	4	.	.
CCOC(=O)N1CC=C2C(C#N)=C(N)C(C#N)(C#N)C(c3cccc(Cl)c3)C2C1 (stereo unspecified)	-4	-1	0	3	.	.
O=C1CC(c2cccc3ccccc23)C2=C(CCCC2=O)N1 (stereo unspecified)	3	-1	0	-1	.	.
CC(=O)c1ccc(NC(=O)COc2cc(C)ccc2C(C)C)cc1	-6	-1	0	-20	.	.
O=C(NCCOc1ccccc1F)c1cccs1	17	-2	0	1	.	.
CCC(=O)Nc1ccc(C(=O)Nc2ccc(C#N)cc2)cc1	-4	0	0	-3	.	.
O=C(c1cccnc1)N1CCN(Cc2ccc3ccccc3c2)CC1	37	-1	0	7	.	.
CCCCOc1ccc(C2C3=C(CC(C)(C)CC3=O)Nc3ccccc3N2C(=O)CC)cc1 (stereo unspecified)	-9	6.7*	0	5	1	10
CCN(CC)C(=O)[C@@H]1C[C@H](NC2CCN(C)CC2)CN1C1Cc2ccccc2C1	-4	0	0	-5	.	.
CCOC(=O)C1=C(C)N=c2s/c(=C/c3cc(Br)c(Br)o3)c(=O)n2C1c1cccs1 (stereo unspecified)	3	-1	0	-10	.	.
COc1ccc(CNC(=O)c2ccc(NS(C)(=O)=O)cc2)cc1	-2	4.9*	0	4	1	12
SMILES	MITF primary	GPR151 activ	FBW7 activator	TEAD-YAP block	GPR151 conf act	GPR119 counter
Cc1nnn(-c2nonc2N)c1C(=O)NNC(=O)c1ccccc1	0	-2	0	0	.	.
CCCCNC(=O)CSc1nc2n[nH]c(C)c2c(=N)n1-c1ccccc1CC	-6	5.9*	0	-22	0	3
O=C(Nc1cccnc1)c1cc2n(n1)C(C(F)(F)F)CC(c1ccc(Cl)cc1)N2 (stereo unspecified)	-5	5.0*	0	-23	1	3
C/C(=N\NS(=O)(=O)c1ccc(C)cc1)c1c(O)c2ccccc2oc1=O	13	0	0	2	.	.
COc1ccc(/C=N/OCc2nc3ccccc3c(=O)n2/N=C/c2ccc(O)cc2O)cc1	0	1	0	-1	.	.
COc1cccc(C(=O)Nc2cc(C(C)(C)C)ccc2C(C)=O)c1	15	5.2*	1	6	0	-9
COc1ccc(CC(=O)Nc2nnc(C3CCCCC3)s2)cc1	10	-1	0	-3	.	.
CN(C)/C=C1\N=C(c2ccccc2F)OC1=O	7	6.9*	0	-12	1	9
COc1cccc2cc(-c3ccc4c(c3)OCO4)c(=O)oc12	-11	5.2*	0	-52	-1	-12
COc1cc(C2C(C#N)=C(N)OC3=C2C(=O)CC(C)(C)C3)ccc1OC(C)=O (stereo unspecified)	-2	5.3*	0	2	1	5
O=C(Nc1ccc(Cl)cc1)c1cnc2n(c1=O)CCS2	-7	1	0	-12	.	.
Cn1c2c(c(=O)n(C)c1=O)C(c1ccc(Cl)cc1)C1=C(CC(C)(C)CC1=O)N2 (stereo unspecified)	-5	5.5*	0	-2	1	4
O=S(=O)(c1ccc(Cl)cc1Br)N1CCN(Cc2ccccc2)CC1	-2	6.2*	0	-6	0	-9
COc1cccc(OC)c1C(=O)NCc1nc(-c2ccc(Cl)cc2)no1	1	8.0*	0	8	0	-9
COc1ccc(CCN2C(=O)CC(Cc3ccc(Br)cc3)C2=O)cc1OC (stereo unspecified)	0	5.6*	0	-4	-1	-7
CC1(c2ccccc2)CC(C)(C)N(C(=O)C(F)(F)F)c2ccccc21 (stereo unspecified)	8	1	0	13	.	.
COc1cc(OC)cc(C(=O)N2CCN(Cc3ccc(C)cc3)CC2)c1	47	0	0	0	.	.
N#Cc1ccc(-n2cc(-c3ccncc3)cn2)cc1	-1	-2	0	-13	.	.
COc1ccc(C2NC(=O)c3ccccc3O2)cc1OC (stereo unspecified)	3	1	0	4	.	.
COc1ccc(Cl)cc1-n1c(SCc2ccccc2F)nc2[nH]ncc2c1=O	-2	1	0	-11	.	.
Cc1ccc(CN2CCN(Cc3cccc4nccnc34)CC2CCO)cc1 (stereo unspecified)	-1	6.7*	0	-5	0	-13
CC1=CC(C)(C)NC(=S)N1NC(=O)c1ccccc1C	4	0	0	8	.	.
CCCCOC(C)n1cc(Cl)c(=O)[nH]c1=O (stereo unspecified)	8	5.1*	0	7	0	-2
O=C(CSc1nc2cc(C(=O)NCC3CCCO3)ccc2c(=O)n1CC1CCCO1)NC1CCCCC1 (stereo unspecified)	2	1	1	0	.	.
